Results filed as inconclusive are left out. Where a call stands in place of a potency, no number is given. Calls of active or inactive are those of the source. Unless noted, the call rests on the fitted dose curve; in most records, active means well fitted curve in the direction sought with a large enough effect; inconclusive means small, poorly fitted or top-dose-only effect, or another doubt; inactive means no such curve, though single readings can be large; an effect the other way counts as inactive or inconclusive.
Tests used:
[1] = target: Cytochrome P450 3A4 (Homo sapiens) (UniProt P08684); assay: qHTS Assay for Activators of Cytochrome P450 3A4 (AID 885); further: nearly all actives have a fitted effect of over 65% in size
Outline: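 Luminescent readout of luciferin formed from 25 uM Luciferin-PPXE (KM level) by 20 nM CYP3A4 in 200 mM KPO4, with 60 min NADPH-driven reaction at room temperature after 10 min compound exposure. Ketoconazole (57 uM) defined 100% inhibition.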

[2] = Confirmation and Secondary Assay for Modulators of Hemoglobin Beta Chain Splicing at IVS2 654 locus (AID 910);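 further: HeLa cells stably carrying EGFP split by mutant beta-globin IVS2-654 intron; per-well total GFP intensity by laser scanning cytometry after 2-day treatment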
Outline: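 Readout: per-well total peak green fluorescence (488 nm ex, 500–520 nm em) from objects 5–250 µm, reflecting correct splicing of an EGFP-654 reporter. Compounds were applied for 2 days at 37 °C to overnight-plated HeLa EGFP-654 cells; controls were DMSO and 500 nM IVS2-654 PNA.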

[3] = Confirmation and Secondary Assay for Modulators of Hemoglobin Beta Chain Splicing at IVS2 705 locus (AID 930);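 further: HeLa cells stably expressing the EGFP-705 splicing reporter; GFP fluorescence per well restored by corrected splicing of the IVS2-705 intron in EGFP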
Outline: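 First, HeLa EGFP-705 cells are seeded at 500/well in Optimem with 2% FCS and left overnight. Next, compound or DMSO is added for 2 days. Finally wells are laser-scanned and total peak GFP intensity scored.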

[4] = qHTS Assay for Lipid Storage Modulators (AID 1519; calls by dose curve); conditions: Drosophila S3 cells, BODIPY lipid droplet/cell ratio, laser cytometry, cells loaded with oleic acid; for activity change, negative = inhibition: at 57.5 µM (top of the series)
Outline: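 Cells seeded at 5,000 per well were treated with compounds over a concentration series and loaded with oleic acid (400 uM, as added). Lipid droplet fluorescence (488 nm excitation, 500-530 nm channel) was read by laser-scanning cytometry and normalized to 20 uM Triacsin C.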

[5] = target: Ubiquitin carboxyl-terminal hydrolase 1 (Homo sapiens) (UniProt O94782); assay: Inhibitors of USP1/UAF1: Pilot qHTS (AID 504865); further: nearly all actives have a fitted effect of over 35% in size; further: potency means the concentration at half of the fitted maximal effect;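 on activity change, negative = inhibition: rhodamine fluorescence freed from ubiquitin-rhodamine substrate followed over time; top concentration of the series differs between compounds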
Outline: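 Deubiquitinase activity followed as kinetic rhodamine fluorescence release from 150 nM Ub-Rho. 1 nM USP1/UAF1 with compound, after 15 min room-temperature preincubation, in HEPES pH 7.8 buffer containing TCEP, EDTA, BSA and Tween-20.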

[6] = measured here: cell count channel max response
[7] = measured here: lipid channel max response

Chain of Cytochrome P450 3A4 (Homo sapiens) (P08684 whole entry, looked up): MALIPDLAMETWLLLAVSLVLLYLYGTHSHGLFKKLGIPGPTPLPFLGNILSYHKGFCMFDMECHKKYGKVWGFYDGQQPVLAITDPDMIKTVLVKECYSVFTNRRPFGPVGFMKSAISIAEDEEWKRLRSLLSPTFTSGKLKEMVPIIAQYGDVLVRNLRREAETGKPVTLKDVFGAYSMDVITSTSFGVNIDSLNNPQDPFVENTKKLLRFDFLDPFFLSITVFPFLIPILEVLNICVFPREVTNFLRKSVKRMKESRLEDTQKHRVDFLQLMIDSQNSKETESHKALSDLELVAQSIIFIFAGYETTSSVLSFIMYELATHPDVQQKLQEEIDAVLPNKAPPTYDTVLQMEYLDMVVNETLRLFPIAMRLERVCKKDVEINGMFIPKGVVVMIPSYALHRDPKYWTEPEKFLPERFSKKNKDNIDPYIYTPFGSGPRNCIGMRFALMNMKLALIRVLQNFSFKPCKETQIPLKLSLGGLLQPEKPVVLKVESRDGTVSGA
Chain of Ubiquitin carboxyl-terminal hydrolase 1 (Homo sapiens) (O94782 whole entry, looked up): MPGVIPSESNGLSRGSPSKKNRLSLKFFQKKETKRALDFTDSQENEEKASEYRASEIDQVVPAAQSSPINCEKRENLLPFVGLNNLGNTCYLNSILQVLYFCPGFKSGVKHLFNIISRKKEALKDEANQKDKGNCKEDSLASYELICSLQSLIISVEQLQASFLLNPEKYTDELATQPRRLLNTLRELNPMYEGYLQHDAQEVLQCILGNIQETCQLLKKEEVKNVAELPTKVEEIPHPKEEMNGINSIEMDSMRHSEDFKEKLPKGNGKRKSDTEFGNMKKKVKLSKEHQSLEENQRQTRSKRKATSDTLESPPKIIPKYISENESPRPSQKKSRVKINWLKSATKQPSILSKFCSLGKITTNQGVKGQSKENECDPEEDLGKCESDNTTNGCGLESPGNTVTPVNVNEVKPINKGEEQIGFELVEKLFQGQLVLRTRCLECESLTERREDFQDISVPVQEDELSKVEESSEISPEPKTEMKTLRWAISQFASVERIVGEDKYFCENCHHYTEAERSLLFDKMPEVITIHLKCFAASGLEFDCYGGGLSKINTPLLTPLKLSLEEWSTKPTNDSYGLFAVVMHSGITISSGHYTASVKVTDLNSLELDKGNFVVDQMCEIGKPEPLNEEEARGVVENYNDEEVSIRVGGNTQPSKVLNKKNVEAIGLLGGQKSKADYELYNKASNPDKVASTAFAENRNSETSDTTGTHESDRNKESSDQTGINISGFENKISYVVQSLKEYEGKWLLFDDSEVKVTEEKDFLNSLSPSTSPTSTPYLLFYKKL

| Compound | Potency [1] | Potency [2] | Potency [3] | activity change, negative = inhibition [4] | max response [4, 6] | max response [4, 7] | Potency [5] |
| --- | --- | --- | --- | --- | --- | --- | --- |
| COC1=CC(=O)C(C(=O)c2ccccc2)=CC1=O | inactive | inactive | inactive | 9.22% (inactive) | 13.1% | 25.8% | 25.1 µM (active) |
| COc1cc(O)c(C)c(O)c1 | inactive | inactive | inactive | 1.69% (inactive) | 3.91% | 5.62% | inactive |
| CC1(C)CC2C1CCC1(C)OC1CCC2(C)O (stereo not given) | inactive | inactive | inactive | -2.16% (inactive) | -0.415% | 2.87% | inactive |
| Cc1cc(=O)oc2c(O)c(O)ccc12 | inactive | inactive | inactive | -5.44% (inactive) | -3.48% | -9.34% | inactive |
| COc1ccc(-c2oc3cc(O[C@@H]4OC(CO)C(O)C(O)C4O)c(OC)c(O)c3c(=O)c2OC)cc1O (stereo not given in full) | inactive | inactive | inactive | 2.95% (inactive) | -7.2% | -6.13% | inactive |
| CCOC(=O)c1c(C)cc(O)c(C=O)c1O | inactive | inactive | inactive | 7.6% (inactive) | -4.41% | 3.24% | inactive |
| CC(=O)OC1CC(OC(C)=O)[C@]2(C)C(CC(=O)[C@]3(C)C2CC[C@@]2(C)C(C(=O)O)OC(=O)C4OC423)C1(C)C (stereo not given in full) | inactive | inactive | inactive | 3.41% (inactive) | 10.8% | 15.4% | inactive |
| CCCC1OC2CC3C4CCC5=CC(=O)C=CC5(C)C4C(O)CC3(C)[C@]2(C(=O)CO)O1 (stereo not given in full) | inactive | inactive | inactive | 8.38% (inactive) | 24.3% | 37.9% | inactive |
| COC(=O)/C(=C1\OC(=O)C(c2ccccc2)C1=O)c1ccccc1 (stereo not given) | inactive | inactive | inactive | 5.87% (inactive) | 11.1% | 17.7% | inactive |
| CO[C@]12CC(COC(=O)c3cncc(Br)c3)CN(C)[C@@H]1Cc1cn(C)c3cccc2c13 (stereo not given in full) | inactive | inactive | inactive | 10.2% (inactive) | 10.9% | 29% | inactive |
| COC(=O)c1c(C)cc(OC)cc1O | inactive | inactive | inactive | 8.17% (inactive) | 10% | 23.5% | inactive |
| CC(=O)O[C@](C)(CCC=C(C)C)C1CC=C(C)CC1 (stereo not given in full) | inactive | inactive | inactive | 3.31% (inactive) | 17.9% | 22% | inactive |
| COc1cc(OC)c(C(C)=O)c(O)c1C | inactive | inactive | inactive | 17% (inactive) | 5.25% | 27.6% | inactive |
| Oc1ccc(C2Oc3cc(O)cc(O)c3CC2O)cc1 (stereo not given) | inactive | inactive | inactive | 14.6% (inactive) | -6.15% | 20.5% | inactive |
| COc1ccc(C(=O)c2ccc(O)cc2)c(O)c1O | inactive | inactive | inactive | 4.3% (inactive) | 2.91% | 8.25% | inactive |
| O=C(/C=C/c1ccccc1)OC1CC(O)C2(O)C=CO[C@@H](OC3OC(CO)C(O)C(O)C3O)C12 (stereo not given in full) | inactive | inactive | inactive | 3.28% (inactive) | -10.8% | 7.13% | inactive |
| CCOC(=O)C(Cc1ccc(O)cc1)NC(C)=O (stereo not given) | inactive | inactive | inactive | 7.38% (inactive) | 6.37% | 13.9% | inactive |
| CC(C)=CCOc1cc2oc(=O)ccc2cc1O | inactive | inactive | inactive | 12.4% (inactive) | -16.3% | -2.91% | inactive |
| COC(=O)c1cc(OC)c(=O)c2c(OC)c(OC)ccc2c1 | inactive | inactive | inactive | 6.06% (inactive) | -2.75% | 7.78% | inactive |
| CC(Oc1ccccc1)C(=O)NC1C(=O)N2C(C(=O)O)C(C)(C)S[C@@H]12 (stereo not given in full) | inactive | inactive | inactive | 7.31% (inactive) | 11.7% | 21.7% | inactive |
| C=C1CCC(=O)C(C)CCC2C1CC2(C)C (stereo not given) | inactive | inactive | inactive | 1.2% (inactive) | 13.1% | 14.5% | inactive |
| CC(C)=CCc1c(O)cc2oc(C)cc(=O)c2c1O | inactive | inactive | inactive | 2.12% (inactive) | -3.81% | -0.981% | inactive |
| CC(=O)OC1CC2C(C)(C)C(=O)[C@@H]3OC3[C@@]2(C)C2CC[C@]3(C)C(=CC(=O)OC3c3ccoc3)[C@]12C (stereo not given in full) | inactive | inactive | inactive | 2.11% (inactive) | 18.2% | 25.7% | inactive |
| CC1(C)C(=O)C2C[C@]3(O)C4=CC(=O)OC(c5ccoc5)[C@]4(C)CCC3[C@](C)(C2=O)C1CC(=O)O (stereo not given in full) | inactive | inactive | inactive | 3.73% (inactive) | 1.91% | 6.28% | inactive |
| COC(=O)CC1C(C)(C)C2(O)OC34CC2C(=O)[C@@]1(C)C3CC[C@]1(C)C4=CC(=O)OC1c1ccoc1 (stereo not given in full) | inactive | inactive | inactive | 4.29% (inactive) | -0.136% | 8.19% | inactive |

Reference: PubChem BioAssay (NCATS)
